# FLuc counter = qHTS profiling assay for firefly luciferase inhibitor/activator using purifed enzyme and Km concentrations of substrates (counterscreen for miR-21 project) | AID 588342, 2011 | 6.9% of 360,000 active | Potency, µM (series often up to 57.5 µM), for the others: at the highest dose activity change, negative = inhibition, usual class: inhibitors | Luciferin 4-monooxygenase (Photinus pyralis), P08659 | purified FLuc, Km substrates, luminescence inhibition;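 note: plate controls were vehicle for no effect and reference inhibitor for full effect; nearly all actives have a fitted effect of over 55% in size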
# Target sequence (P08659 whole entry, looked up): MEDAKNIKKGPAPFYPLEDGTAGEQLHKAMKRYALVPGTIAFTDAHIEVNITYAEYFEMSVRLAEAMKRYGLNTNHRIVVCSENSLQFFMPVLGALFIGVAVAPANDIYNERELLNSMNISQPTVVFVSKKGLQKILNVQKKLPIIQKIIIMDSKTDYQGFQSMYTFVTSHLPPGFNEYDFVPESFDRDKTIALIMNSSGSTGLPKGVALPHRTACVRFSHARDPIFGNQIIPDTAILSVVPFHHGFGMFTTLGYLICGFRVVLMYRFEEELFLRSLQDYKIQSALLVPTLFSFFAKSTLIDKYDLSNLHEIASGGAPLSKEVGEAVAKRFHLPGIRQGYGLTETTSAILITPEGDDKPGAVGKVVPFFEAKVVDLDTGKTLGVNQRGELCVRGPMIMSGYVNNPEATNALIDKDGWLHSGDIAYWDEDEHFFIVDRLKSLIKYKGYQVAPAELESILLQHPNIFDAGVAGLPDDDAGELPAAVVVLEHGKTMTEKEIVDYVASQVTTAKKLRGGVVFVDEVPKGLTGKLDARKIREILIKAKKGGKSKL
#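 Biochemical qHTS of compounds, final roughly 60 µM downward over six points, against 10 nM purified firefly luciferase using Km concentrations of substrates (10 uM D-luciferin, 10 uM ATP) in Tris acetate pH 7.5 buffer; luminescence output.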
# ELG1 genotox = qHTS screen for small molecules that induce genotoxicity in human embryonic kidney (HEK293T) cells expressing luciferase-tagged ELG1 | Potency, µM (doses to about 46 µM), for the others: at the highest dose activity change, positive = activation, usual class: activators | HEK293T ELG1-luciferase reporter, luminescence, 16 h | 1.3% of 330,000 active; note: % of control where 0% means no effect; nearly all actives have a fitted effect of over 60% in size
#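 Genotoxicity was scored as increased ELG1-luciferase reporter signal, measured by ONE-Glo luminescence (30 min, room temperature). Compound or vehicle exposure of the HEK293T reporter cells lasted 16 hr at 37°C.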
# SMN2 splice enh = qHTS Assay for Enhancers of SMN2 Splice Variant Expression; HEK293 SMN2-luciferase splicing reporter, luminescence, 30-36 h; Potency, µM (top dose mostly 46.1 µM), for inactives: top-dose activity change, positive = activation, usual class: activators; 2.8% of 210,000 active; note: % of control where 0% means no effect; nearly all actives have a fitted effect of over 55% in size
#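 qHTS luciferase splicing reporter: luminescence rises when SMN2 exon 7 is included in transfected HEK293 cells. Compound exposure lasted 30-36 h at 37C, with 4.5 mM final sodium butyrate as control, followed by a ONE-Glo read.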
# NPC1 promoter act = qHTS Assay for NPC1 Promoter Activators | Huh7 NPC1 promoter luciferase reporter, 24 h | Potency, µM (top dose mostly 9.22 µM), inactives show at the top dose activation, most hits filed as activators | 2.4% of 320,000 active; note: % of control where 0% means no effect; nearly all actives have a fitted effect of over 60% in size
#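 Stable NPC1-promoter luciferase Huh7 line; cpd (DMSO) 24 h, 37 °C, 5% CO2; Amplite luciferase reagent 10 min RT; luminescence readout. qHTS format.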
# Rab9 promoter act = qHTS Assay for Rab9 Promoter Activators; Potency, µM (series often up to 9.22 µM), for the others: top-dose activation, negative = inhibition, actives largely listed as activators; 2.8% of 320,000 active; Huh7 Rab9 promoter-luciferase reporter, luminescence, 24 h; note: % of control where 0% means no effect; nearly all actives have a fitted effect of over 60% in size
#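 Huh7 cells stably carrying Rab9 promoter–luciferase reporter, plated 1500 cells/well, compound added after 2 h and incubated 24 h at 37 °C; luciferase luminescence then read after 10 min with detection reagent.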
# ELG1 repair inh = qHTS screen for small molecules that inhibit ELG1-dependent DNA repair in human embryonic kidney (HEK293T) cells expressing luciferase-tagged ELG1. HEK293T ELG1-luciferase reporter, luminescence, 16 h; DNA damage induced by 5-fluorouridine. AID 504467, 2011. 2.3% of 330,000 active. Potency, µM (top dose mostly 46.1 µM), for the others: at the top dose activity change, negative = inhibition, actives largely listed as inhibitors; note: % is set by controls: 0 for no effect and ±100 for the full control effect; nearly all actives have a fitted effect of over 55% in size
#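 Reporter activity after DNA damage by 5-fluorouridine is monitored. Compound-treated cells incubate 16 hr at 37 °C, then ONE-Glo is added for 30 min before luminescence reading.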
# Active calls of the source: *; ? = inconclusive; nt = not tested or not shown; [ ] = remark or other dose. Rows were chosen to be rich in hits. Some 9.2% of all compounds tested hit in one or more screens of this group. Calls come from the whole dose curve; as a rule, active = well fitted curve in the direction sought with a large enough effect; inconclusive = small, poorly fitted or top-dose-only effect, or another doubt; inactive = no such curve, though single readings can be large; an effect the other way counts as inactive or inconclusive. Potency is the fitted concentration of half-maximal effect.
SMILES,FLuc counter,ELG1 genotox,SMN2 splice enh,NPC1 promoter act,Rab9 promoter act,ELG1 repair inh
Cc1cc(C)c(C#N)c(Sc2ccccc2N)n1,15.1µM*,?,-1.5%,2.8%,2.2%,?
CC(=O)c1ccc(NC(=O)CSc2nccn2Cc2ccco2)cc1,16.9µM*,nt,nt,nt,nt,nt
Cc1ccc(NC(=O)/C(=C\c2ccc([N+](=O)[O-])cc2)NC(=O)c2ccccc2)cc1,0.3%,-0.6%,-6.5%,-0.4%,-7.4%,14.5%
O=[N+]([O-])c1cc(S(=O)(=O)N2CCCC2)ccc1N/N=C/c1cccnc1,-2.0%,2.5%,2.4%,-3.1%,1.3%,5.9%
Nc1ccc(C(=O)OCc2nc3c(ccc4ccccc43)[nH]2)cc1,13.5µM*,?,154.4%,24.7%,?,?
CCOc1ccc(S(=O)(=O)N/N=C(\C)c2ccc(OC)cc2OC)cc1,-4.8%,-0.9%,-15.9%,-1.4%,-2.5%,-0.3%
O=C(NCc1nc2ccccc2[nH]1)C1=C[C@@H](c2csc3ccccc23)C[C@@H](OCCCCO)O1,-5.9%,-10.3%,nt,-7.9%,-1.0%,23.1µM*
CN1CC[C@@]2(CCCN(S(=O)(=O)c3ccccc3)C2)C1,nt,nt,-7.7%,nt,nt,nt
COc1c(C)cc(C(=O)C2CCCN(C(=O)c3ccc4cc[nH]c4c3)C2)cc1C (stereo not given),-7.7%,-0.9%,nt,0.2%,-5.3%,?
Cc1ccc(/C=C2/SC(=O)N(CC(=O)N3CCOCC3)C2=O)s1,?,5.2%,7.1%,-1.2%,-5.1%,25.6%
COc1ccc(OC)c(/C=C2\SC(=S)N(C(C(=O)O)c3ccccc3)C2=O)c1 (stereo not given),-8.6%,-2.0%,nt,6.4%,-0.2%,-3.3%
CCN(C[C@H]1N[C@@](C)(C(=O)OC)[C@H]2C(=O)N(C)C(=O)[C@@H]12)C(=O)Nc1ccccc1,nt,-0.7%,nt,nt,nt,20.7%
COc1cc2c(cc1OC)C1O[C@](CCCCN3C(=O)c4ccccc4C3=O)(C2)Oc2c1c(=O)oc1ccc(F)cc21,3.2%[11.5 µM],nt,nt,-0.9%[1.84 µM],-1.0%[1.84 µM],nt
COc1ccc([N+](=O)[O-])cc1NC(=O)C(C)Sc1nc(C)c(C)c(C)n1 (stereo not given),-0.9%,-0.2%,-15.2%,-1.6%,-2.1%,?
CC(=O)Cc1nsc(Nc2ccc(F)cc2)n1,-6.3%,11.2%,23.6%,4.3%,19.4%,?
O=C(NCc1ccccn1)c1cccc(NS(=O)(=O)c2ccccc2F)c1,-1.9%,-0.1%,-12.5%,-1.2%,-1.1%,3.1%
CSc1ccccc1NC(=O)c1ccc(N2CCCC2=O)cc1,15.1µM*,?,nt,?,?,?
Oc1ccccc1-c1cc(-c2ccc3c(c2)OCCO3)n[nH]1,0.338µM*,0.366µM*,3.16µM*,0.501µM*,0.708µM*,?
CCn1nc(C(=O)Nc2ccc3nc(C)sc3c2)c2ccccc2c1=O,?,1.7%,3.98µM*,4.7%,1.0%,?
CC(C)Oc1ccc(C(CC(=O)O)Cc2ccccc2)cc1 (stereo not given),2.8%,0.7%,nt,-5.7%,0.6%,-2.5%
Cc1ccc2oc(C(=O)Nc3cc(C)on3)c(C)c2c1,0.757µM*,?,nt,3.16µM*,2.51µM*,?
COc1ccc(S(=O)(=O)N(CC(=O)NN=C2CCN(C)CC2)c2cc(Cl)ccc2OC)cc1OC,3.0%,2.1%,nt,-4.7%,6.1%,5.8%
CC1CCN(C(=O)C(C)NCc2ccc(F)cc2)CC1 (stereo not given),-0.4%,1.5%,nt,-2.6%,2.0%,-2.9%
Cc1ccc(C(=O)Nc2ccc(N3CCN(C)CC3)cc2)c(Cl)c1,23.9µM*,?,nt,3.55µM*,3.55µM*,?
Cc1cc(C)c2nc(N3CCC(C(=O)NCc4cccnc4)CC3)sc2c1,?,-0.1%,-26.1%,0.9%,10.8%,-8.6%
SMILES,FLuc counter,ELG1 genotox,SMN2 splice enh,NPC1 promoter act,Rab9 promoter act,ELG1 repair inh
COc1ccc(C)cc1NC(=O)c1ccc2c(Cl)c3c(nc2c1)CCC3,1.69µM*,nt,-9.8%,nt,nt,nt
NC(=O)c1ccc(NC(=O)COC(=O)c2ccc(Br)o2)cc1,2.0%,4.5%,nt,-2.2%,1.0%,?
Cc1ccc(C(C(=O)NCc2ccc(F)cc2)N(Cc2ccco2)C(=O)c2snc(C(N)=O)c2N)o1 (stereo not given),-0.3%,-7.1%,nt,0.4%,-0.6%,20.6µM*
CCOC(=O)C1=C(COC(=O)/C=C/c2ccccc2Cl)NC(=O)NC1C (stereo not given),26.9µM*,?,nt,2.6%,27.0%,?
Clc1ccc(-c2csc(Nc3cccnc3)n2)cc1,-19.6%,5.9%,nt,?,27.4%,18.5%
COc1cccc(NC(=O)COC(=O)c2c(C)nn(-c3ccccc3)c2C)c1,21.3µM*,-3.2%,nt,-1.0%,0.6%,?
CCOc1ccc(-c2nc(CSCC(=O)N3CCN(c4cccc(OC)c4)CC3)c(C)o2)cc1,23.9µM*,-8.5%,-97.2%,1.9%,-8.1%,?
c1ccc(Cn2c(-c3ccccc3)c[n+]3c2SCCC3)cc1,0.6%,-10.1%,nt,-19.2%,-31.8%,13µM*
COc1ccc(/C=C/C(=O)Oc2cccc(/C=N/NC(=O)Cc3ccc(Br)cc3)c2)cc1,?,?,nt,3.55µM*,3.16µM*,?
CC(C)(C)C(=O)Cn1ncc(N2CCOCC2)c(Br)c1=O,-2.4%,8.8%,7.0%,6.9%,26.1%,?
O=C(O)c1ccc(NC(=O)c2ccc(COc3ccccc3)o2)cc1,19µM*,4.1%,nt,2.6%,17.1%,18.1%
O=C(Nc1ccccc1O)c1ccc([N+](=O)[O-])cc1,-18.3%,-3.5%,nt,?,28.9%,26.7%
CC(=O)c1ccccc1NC(=O)c1ccc(N2CCCC2=O)cc1,7.57µM*,?,nt,26.5%,?,16.1%
Cc1cc(Nc2ccc(Cl)cc2)n2ncnc2n1,4.1%,10.9%,nt,-2.6%,2.7%,11.5%
CN(C)c1ccc(/C=C/C=C2/SC(=S)N(c3ccccc3)C2=O)cc1,4.78µM*,14.0%,-65.2%,?,?,?
Cc1ccc2oc(-c3ccco3)cc(=O)c2c1,9.53µM*,20.6µM*,?,?,2.82µM*,?
O=C(NCCN1CCN(C(=O)c2ccc(F)cc2)CC1)c1ccc(F)cc1,-0.5%,0.1%,nt,-3.8%,-0.9%,2.1%
